Measurements: the supplement of paper PMC4723716

Test system: Plasmodium falciparum NF54 gametocytes
Assay: viability index relative to DMSO control (fraction); higher = less gametocyte killing
Conditions: 12.5 µM, incubation time: 72 h
Method in brief: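 Each stage (I–V) of P. falciparum NF54 gametocytes was incubated with compound at 12.5 µM in 384-well plates, in 40 µl of serum-containing medium at 0.50% gametocytemia and 1.25% hematocrit, for 72 hr at 37°C under low oxygen. After 5 µl of 5 µM MitoTracker Red CMXRos was added for 20 min, 5 µl from each well was moved into 40 µl of 500 nM dye in serum-free medium and imaged across three fields after 30 min. The viability index is the gametocyte particle count divided by the plate mean of the solvent-only wells.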

[1] = gametocyte stage: Stage I viability index
[2] = gametocyte stage: Stage II viability index
[3] = gametocyte stage: Stage III viability index
[4] = gametocyte stage: Stage IV viability index
[5] = gametocyte stage: Stage V viability index

SMILES | viability index [1] | viability index [2] | viability index [3] | viability index [4] | viability index [5]
Oc1ccc(Br)cc1CN1CCN(Cc2ccc(Cl)cc2)CC1 | 0.0201 | 0.0916 | 0.422 | 0.595 | 0.455
Oc1ccc(C(=C(Cl)Cl)c2ccc(O)cc2)cc1 | 0.596 | 0.301 | 0.741 | 0.756 | 0.584
CCCc1cc(O)c2c3c(c(=O)oc2c1)CN(C)CC3 | 0.134 | 0.296 | 0.649 | 0.827 | 0.637
CCOc1c(Cl)cc(CNC(C)C(O)c2ccccc2)cc1OC (stereo not given) | 0.0917 | 0.317 | 0.584 | 0.754 | 1.14
COc1ccc(CN2CCN(Cc3ccccc3)CC2)c(O)c1 | 0.0656 | 0.0974 | 0.362 | 0.57 | 0.494
Oc1ccc(Br)cc1CN1CCN(Cc2cccc(F)c2)CC1 | 0.0385 | 0.0899 | 0.0787 | 0.196 | 0.273
O=C(CCc1ccco1)NC1CCN(CC2(c3ccc(Cl)cc3)CCC2)CC1 | 0.103 | 0.412 | 0.854 | 0.903 | 1.05
CN(N=O)C1=C(NC2CCCCC2)C(=O)c2ccccc2C1=O | 0.00787 | 0.0183 | 0.309 | 0.456 | 0.234
CCOc1cc(CNC(C)C(O)c2ccccc2)cc(Cl)c1OCC (stereo not given) | 0.137 | 0.337 | 0.634 | 0.729 | 0.791
CCCCCCc1cc(O)c2c3c(c(=O)oc2c1)CCC(C)C3 (stereo not given) | 0.291 | 0.329 | 0.578 | 0.608 | 0.74
C=CC12CCN(CC1)C(C(O)c1ccnc3ccc(OC)cc13)C2 (stereo not given) | 1.08 | 1.08 | 1.13 | 0.976 | 1.1
COc1cc(CNCCc2ccc(Cl)cc2)cc(OC)c1O | 0.049 | 0.44 | 0.801 | 1.01 | 0.896
